Among the data in PubChem BioAssay AID1950 (The Scripps Research Institute Molecular Screening Center, 2009) are inhibition values, retold here.

By inhibition is commonly meant the change of the read-out against control, counted positive when it falls.

Among all 300,000 compounds or so, about 1,000 (0.33%) were called active. This is one part of a sample in which actives are shown more often than they occur. Cut-off read from the data, not from the text of the source: active = inhibition above about 28%; inactive = the rest.

This experiment concerns EBNA-1 (Epstein-Barr virus nuclear antigen 1), Human herpesvirus 4. Description: blockers of EBV EBNA-1 binding to DNA – biochemical, fluorescence polarization, primary screen (AID 1950). The following applies: EBNA-1 DNA binding, at 14.8 µM, active compounds read high. On the technique in general: Fluorescence polarisation rises when a labelled molecule tumbles more slowly, as on binding a larger partner.
As for `COc1ccc(N(C)C(=O)C2CCN(S(=O)(=O)c3cccc4nsnc34)CC2)cc1`, the inhibition was -5.5% (inactive).

For the molecule `CCN(CC)c1ccc2oc(=O)c(C)nc2c1`, the inhibition is 110% (active).

`CCOc1ccc(C(=O)NC(=S)Nc2ccc(N3CCOCC3)c(Cl)c2)cc1[N+](=O)[O-]`: the inhibition is 7.49% (inactive).

For the molecule `Cc1cccc(NC(=O)Cn2c(=O)n(Cc3ccccc3)c(=O)c3c(C)c(C)sc32)c1`, the inhibition is 79.6% (active).

Regarding `Cc1ccc(NC(=O)CN(C)C(=O)Cn2nnc(-c3ccccc3)n2)cc1`, the inhibition is -4.13% (inactive).

Regarding `CC(=O)Nc1ccc(NC(=S)NC(=O)c2ccc([N+](=O)[O-])c(C)c2)cc1`, the inhibition was -0.91% (inactive).

In the case of `CCOc1cc(C2C(C(=O)OC)=CN(C3CCCC3)C=C2C(=O)OC)cc(Br)c1O`, the inhibition was 11.7% (inactive).

Turning to `COc1ccc(C(C(=O)NC2CCCC2)N(CCCO)C(=O)Cn2nnc(-c3ccc(C)o3)n2)cc1` (stereo unspecified), the inhibition was -26.3% (inactive).

Regarding `O=C(Nc1cccc(O)c1)c1ccc(C(=O)c2ccccc2)o1`, the inhibition is 10.1% (inactive).

For `O=C(OCC1OC(Oc2ccc(O)cc2)C(O)C(O)C1O)c1ccccc1` (stereo unspecified), the inhibition is -9.05% (inactive).

With `CN1CCN(CC(=O)C23CC4CC(CC(C4)C2)C3)CC1`, the inhibition was -0.65% (inactive).

`O=C(Nc1ccc(C2CC2(Cl)Cl)cc1)c1cccc([N+](=O)[O-])c1` (stereo unspecified): the inhibition was -4.52% (inactive).

As for `COC(=O)c1ccc(CSc2nc3ccccc3c(=O)n2-c2cccc(OC)c2)o1`, the inhibition is -0.73% (inactive).

Turning to `CCc1nccn1S(=O)(=O)c1cccc([N+](=O)[O-])c1`, the inhibition is 31.4% (active).

Regarding `COc1ccc(C23NCCN2C(=O)c2ccccc23)cc1` (stereo unspecified), the inhibition is -4.33% (inactive).

Take `CCOc1ccc(-c2cn(S(=O)(=O)c3cccc4nsnc34)nc2N)cc1`: the inhibition is 3.63% (inactive).

As to `O=C(C1CCC1)N1CCc2cc(S(=O)(=O)NCc3cccnc3)ccc21`, the inhibition is 8.39% (inactive).

For the molecule `CCC(=O)Nc1ccc(S(=O)(=O)Nc2c(NC)c3ccccc3oc2=O)cc1`, the inhibition was 8.74% (inactive).

As for `Cc1ccc(NS(=O)(=O)c2ccc3c(c2)n(C)c(=O)c(=O)n3C)c(C)c1`, the inhibition was -9.29% (inactive).

On to `COc1cccc(CNS(=O)(=O)c2csc(C(N)=O)c2)c1`, for which the inhibition is -4.82% (inactive).

`Cc1cccc(C(=O)OCC(=O)Nc2sc3c(c2C#N)CCC3)c1`: the inhibition was 3.25% (inactive).

As to `NC(=O)Cn1nc([N+](=O)[O-])nc1Oc1ccc(Br)cc1`, the inhibition was 4.94% (inactive).

Regarding `COc1cccc(N2CC(C(=O)Nc3c(C)cccc3C)CC2=O)c1` (stereo unspecified), the inhibition is -0.66% (inactive).

For the molecule `O=C(COc1ccc([N+](=O)[O-])cc1)Nc1cccc(C(=O)Nc2ccccc2C(=O)O)c1`, the inhibition was 8.21% (inactive).

For `O=C(Nc1cccc(NC(=O)c2ccc(Br)cc2)c1)c1ccccc1`, the inhibition was 28.3% (active).

In the case of `COc1ccc(-c2ccc(Nc3ccc(S(=O)(=O)N4CCCC4)cc3)nn2)cc1OC`, the inhibition was 61.7% (active).

On to `Cc1ccn2c(=O)nc(SCC(=O)NCc3ccc(F)cc3)nc2c1`, for which the inhibition was -14.5% (inactive).

As to `COc1ccc(C(=O)OCC(=O)c2ccc(Cl)s2)c(OC)c1OC`, the inhibition is -6.57% (inactive).

Turning to `NC(=O)c1ccc(NC(=O)COC(=O)c2ccc([N+](=O)[O-])cc2)cc1`, the inhibition is 7.68% (inactive).

As for `COc1ccc(-c2nn(-c3ccccc3)cc2/C=C2/SC(=S)N(CCCC(=O)O)C2=O)c(C)c1`, the inhibition is 5.71% (inactive).

Consider `CCOC(=O)CSc1nnc(NC(=O)C2CC(=O)N(c3ccc(F)cc3)C2)s1` (stereo unspecified), for which the inhibition was 6.41% (inactive).

Consider `Cc1cccc(N(CC(=O)Nc2ccc(-c3nc4ccc(C)cc4s3)cc2)S(C)(=O)=O)c1`, for which the inhibition is 46.6% (active).

Consider `CSCCC(NS(=O)(=O)c1ccc2c(c1)oc(=O)n2C)C(=O)NCc1ccccc1` (stereo unspecified), for which the inhibition was 1.42% (inactive).

On to `CC(=O)n1cc([C@@H]2C=C(C(=O)N3CCN(Cc4ccc5c(c4)OCO5)CC3)O[C@H](OCc3ccc(CO)cc3)C2)c2ccccc21`, for which the inhibition was -9.33% (inactive).

Consider `O=C(COc1ccc(/C=N/NC(=O)c2ccc(O)cc2)cc1)Nc1ccc([N+](=O)[O-])cc1`, for which the inhibition is 52.6% (active).

Regarding `CCOC(=O)c1ccc(NC(=O)C2CC(=O)Nc3nc4ccccc4n32)cc1` (stereo unspecified), the inhibition is 30.4% (active).

`COc1ccc(Cc2nnc(NC(=O)c3ccc(OC)cc3OC)s2)cc1`: the inhibition is -11.6% (inactive).

Turning to `COc1ccc(CCNC(=S)N2CCN(S(=O)(=O)c3ccc(F)cc3)CC2)cc1`, the inhibition is 34.3% (active).

In the case of `COc1ccc(CCNC(=O)C2CCCN(S(=O)(=O)c3ccc(OC)cc3)C2)cc1` (stereo unspecified), the inhibition is 5.18% (inactive).

Consider `Cc1cccc(N=Nc2c(C)[nH]n(-c3ccccc3)c2=O)c1`, for which the inhibition is -10.4% (inactive).

For `COc1ccc2nc(SCc3ccccc3)nc(C)c2c1`, the inhibition is 11.4% (inactive).

In the case of `COc1ccc(NC(=O)NCc2ccc3c(c2)OCO3)c(OC)c1`, the inhibition is 71.6% (active).

In the case of `Cc1sc2c(c1C)c(=O)n(-c1ccccc1)c(=O)n2CC(=O)NCC1CCCO1` (stereo unspecified), the inhibition was 1.39% (inactive).

For the molecule `O=[N+]([O-])c1cc(S(=O)(=O)Nc2cccc(Cl)c2)ccc1N=Nc1c(O)[nH]c2ccccc12`, the inhibition is -1.48% (inactive).

Regarding `Cc1cc(=O)oc2cc(OCC(=O)Nc3nnc(C4CC4)s3)ccc12`, the inhibition was 7.9% (inactive).

Take `CCc1ccc(C(=O)NN=C2CCCCCC2)s1`: the inhibition was 4.85% (inactive).

Take `C=CCN(C(=O)Nc1ccc2oc(C)nc2c1)c1ccccc1`: the inhibition is 14.4% (inactive).

`CCCn1c(N)c(C(=O)CSc2nc3ccccc3c(=O)n2-c2ccc(OC)cc2)c(=O)[nH]c1=O`: the inhibition was 5.25% (inactive).

For the molecule `Cc1cccc(NC(=O)NC2(C)CCS(=O)(=O)C2)c1` (stereo unspecified), the inhibition is -12.1% (inactive).

For `CCC(=O)Nc1ccc(S(=O)(=O)NCC2CCCO2)cc1` (stereo unspecified), the inhibition was 4.88% (inactive).

With `CN(C)c1ccc(N/C=C/C(=O)C(F)(F)F)cc1`, the inhibition was 173% (active).

As for `COc1ccc(CN2C(=O)CC(Cc3ccc(C)cc3)C2=O)cc1OC` (stereo unspecified), the inhibition was 9.56% (inactive).

On to `O=C(CN1CCSCC1)N/N=C/c1ccc(F)cc1`, for which the inhibition was 10.8% (inactive).

As to `CCCCNC(=O)CSc1nc2ccc(NC(=O)CSc3nnc(N)s3)cc2s1`, the inhibition was 6.23% (inactive).

For `O=C(N/N=C/c1sc(N2CCCCC2)nc1-c1cccs1)c1cccnc1`, the inhibition is -5.56% (inactive).

As for `N=c1n(Cc2ccc(Cl)cc2)c2ccccc2n1CC(O)c1ccco1` (stereo unspecified), the inhibition is -2.62% (inactive).

For `CC(CCN1CCN=C1N(C)C)c1ccccc1` (stereo unspecified), the inhibition is -6.72% (inactive).

For the molecule `O=C(CCC(=O)OCc1cccc(C(=O)Oc2ccccc2)c1)Nc1cccc2ccccc12`, the inhibition is 0.44% (inactive).

For `Cc1cc2nc3n(c2cc1C)CC1CC(C(=O)NCCC(C)C)N(C)C31` (stereo unspecified), the inhibition was -5.15% (inactive).

On to `Nc1cc(N)nc(SCc2cccc(F)c2)n1`, for which the inhibition is -19.7% (inactive).

In the case of `O=C(Nc1cccc(NC(=O)c2cccc(F)c2)c1)c1ccccc1`, the inhibition was -2.13% (inactive).

Regarding `CCN(CC)S(=O)(=O)c1ccc(NC(=O)CN(c2cccc(F)c2)S(C)(=O)=O)cc1`, the inhibition was -22.3% (inactive).

In the case of `O=C(Nc1ccc2ccccc2c1)Nc1ccc2snnc2c1`, the inhibition was 103% (active).

On to `O=C(N/N=C/c1ccc(O)cc1)/C(=C/c1ccc([N+](=O)[O-])cc1)NC(=O)c1ccccc1`, for which the inhibition was 11.3% (inactive).

Consider `CC1=NN(C(N)=S)C(=O)C1N=Nc1cc(Cl)ccc1Cl` (stereo unspecified), for which the inhibition was -8.59% (inactive).

With `CC(=O)c1cc(-c2ccccc2)[nH]c1N1CCCC1`, the inhibition was -8.66% (inactive).

For the molecule `COCCNc1cc(-c2ccccc2)nc2cc(-c3cccc(F)c3)nn12`, the inhibition was -2.12% (inactive).

`Cc1ccc(-c2nn(-c3ccccc3)cc2/C=C2\SC(=S)N(CCCCCC(=O)O)C2=O)o1`: the inhibition is 29.3% (active).

On to `C/C(=N\NC(=S)NCc1ccccc1)c1ccc(Cl)cc1`, for which the inhibition was -0.89% (inactive).

For the molecule `COc1ccc(S(=O)(=O)NC(C)C(=O)N2CCCCCC2)cc1` (stereo unspecified), the inhibition is 2.58% (inactive).

Take `COC(=O)C1=C(C)N(C(C)c2ccccc2)C(=O)/C1=C\c1ccco1` (stereo unspecified): the inhibition is 9.16% (inactive).

For the molecule `CC(C)CNC(=O)C(=O)Nc1ccc(N(C)C)cc1`, the inhibition was -3.03% (inactive).

As to `Nc1nnc(SCC(=O)Nc2ccc3nc(SCC(=O)Nc4ccccc4)sc3c2)s1`, the inhibition is 45.6% (active).

For the molecule `COc1cccc(CNn2cn[nH]c2=S)c1OCc1ccccc1`, the inhibition is 7.14% (inactive).

Take `COc1ccc(C(=O)Nc2cccc(NC(=O)c3ccc(OC)cc3OC)n2)c(OC)c1`: the inhibition was 64.7% (active).

Turning to `O=C(CCCn1c(SCC(=O)c2ccccc2)nc2ccccc2c1=O)NCC1CCCO1` (stereo unspecified), the inhibition was 1.63% (inactive).

`Cc1ccccc1NC(=O)C(C)OC(=O)CCC(=O)N(CC(C)C)c1c(N)n(CC(C)C)c(=O)[nH]c1=O` (stereo unspecified): the inhibition was -7.69% (inactive).

In the case of `Cc1ccc(-c2nc(SCC(=O)Nc3ccccc3OC(F)F)c3c(C)c(C(=O)O)sc3n2)cc1`, the inhibition is 29.7% (active).

With `CC(=O)N(C)c1ccc(NC(=O)C(F)(F)F)cc1`, the inhibition is -11.5% (inactive).

With `CC(=O)NNC(=O)c1csc(Cc2c(Cl)sc3ccc(Cl)cc23)n1`, the inhibition is -5.11% (inactive).

For `C=CCN(c1ccc(Cl)cc1)S(=O)(=O)c1cccc(C(=O)OCC(=O)N(C)C)c1`, the inhibition is 11.1% (inactive).

As to `CCOc1[nH]n(-c2ccc(Cl)cc2)c(=O)c1C=Nc1ccc(O)cc1`, the inhibition is 36.6% (active).

`CC(=O)c1cc2c(cc1NC(=O)Cn1nc(-c3ccc(F)cc3)ccc1=O)OCO2`: the inhibition is -3.93% (inactive).

Regarding `OC(COc1ccc(CN2CCSCC2)cc1)CN1CCCCC1` (stereo unspecified), the inhibition is 3.92% (inactive).

Turning to `COc1ccc(NC(=O)C2C3CCC(O3)C2C(=O)O)cc1OC` (stereo unspecified), the inhibition was 5.36% (inactive).

With `Cc1ccc(OCCC(=O)OCC(=O)N2c3ccccc3NC(=O)C2(C)C)cc1`, the inhibition is -1.98% (inactive).

As for `CCN(CC(=O)Nc1c(F)cccc1F)C(=O)C1CCC1`, the inhibition was -2.05% (inactive).

In the case of `COc1ccc(S(=O)(=O)N2CCCCCC2)cc1C(=O)OCC(=O)Nc1cc(C)on1`, the inhibition was -10.6% (inactive).

For `CC(C)Nc1nc(N(c2ccccc2)c2ccccc2)nc(-n2ccnc2)n1`, the inhibition was 1.21% (inactive).

In the case of `COc1ccc(S(=O)(=O)Nc2ccc(S(=O)(=O)N3CCCCC3)cc2)cc1OC`, the inhibition is -12.3% (inactive).

Turning to `CC(=O)Nc1ccc(S(=O)(=O)Nc2nccc(/C=C/c3ccccc3F)n2)cc1`, the inhibition was 3.71% (inactive).
